SENP7 block: blocks the human protease SENP7; inhibition, % at 5 µM; 330,000 tested, 1.5% active; recombinant SENP7, Z-RLRGG-aminoluciferin luminescence, 40 min; AID 434973; Q9BQF6;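 active means inhibition above about 50% at the single test dose, limit read from the data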;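 further: plate controls were DMSO with enzyme for no effect and no enzyme buffer wells for full effect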
AHR activator: activates the human aryl hydrocarbon receptor. activation, % at 5 µM. 320,000 tested, 2.5% active. AHR-responsive luciferase reporter cells, luminescence; in the data active means activation above about 47%;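 further: 0% = vehicle wells and 100% = reference agonist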
SENP8 block-1: blocks human SENP8 cleavage of Nedd8 substrate. 360,000 tested, 0.64% active. recombinant SENP8, Nedd8 substrate fluorescence. AID 602440. inhibition, % at 20 µM; in the data active means inhibition mostly above about 40%, no sharp cut-off; inactive means mostly below about 27%
Target sequence (Q96LD8 whole entry, looked up): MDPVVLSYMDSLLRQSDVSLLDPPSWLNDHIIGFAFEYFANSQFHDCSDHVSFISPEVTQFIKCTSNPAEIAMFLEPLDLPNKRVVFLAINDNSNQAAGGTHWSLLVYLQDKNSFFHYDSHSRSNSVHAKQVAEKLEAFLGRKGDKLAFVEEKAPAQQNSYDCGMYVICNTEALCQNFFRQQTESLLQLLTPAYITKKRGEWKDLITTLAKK
SENP6 inh: SENP6 protease inhibition | Recombinant SENP6 catalytic domain, aminoluciferin luminescence | inhibition, % at 10 µM | 330,000 tested, 1.8% active | AID 2599;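 active means inhibition above about 50% at the single tested dose, limit read from the data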;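 further: plate controls were DMSO wells with enzyme for no effect and DMSO wells lacking enzyme for full effect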
Target sequence (Q9GZR1 628-1112 limits assumed): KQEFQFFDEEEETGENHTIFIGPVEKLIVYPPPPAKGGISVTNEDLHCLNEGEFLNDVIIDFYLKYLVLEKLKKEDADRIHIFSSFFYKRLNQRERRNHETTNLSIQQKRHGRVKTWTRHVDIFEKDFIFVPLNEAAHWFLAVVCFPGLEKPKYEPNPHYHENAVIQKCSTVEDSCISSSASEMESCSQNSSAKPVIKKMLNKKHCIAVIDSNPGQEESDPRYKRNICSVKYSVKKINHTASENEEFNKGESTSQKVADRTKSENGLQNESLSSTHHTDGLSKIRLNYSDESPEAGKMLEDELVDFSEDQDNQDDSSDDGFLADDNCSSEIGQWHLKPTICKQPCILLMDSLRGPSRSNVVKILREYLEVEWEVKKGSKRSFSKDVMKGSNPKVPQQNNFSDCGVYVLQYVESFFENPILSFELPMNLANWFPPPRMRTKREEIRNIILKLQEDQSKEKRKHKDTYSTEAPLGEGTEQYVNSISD
EBI2 block: antagonists of human EBI2 receptor. EBI2 beta-arrestin recruitment, luminescence, 7a,25-OHC stimulated. inhibition, % at 5 µM. 360,000 tested, 0.81% active. AID 651636; in the data active means inhibition above about 38%;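 further: enzyme fragment complementation signal reports receptor beta-arrestin coupling in cells; 0% = agonist plus DMSO wells and 100% = wells without agonist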
SENP8 block-2: inhibitors of human SENP8 protease; 330,000 tested, 1.2% active; inhibition, % at 10 µM; Q96LD8; purified SENP8, Z-RLRGG-aminoluciferin cleavage, luminescence; in the data active means inhibition above about 50%
SENP8 confirm: confirmation of human SENP8 protease inhibitors | shares compounds with SENP7 block | AID 488912 | 6,200 tested, 40% active | inhibition, % at 12.5 µM | Recombinant SENP8, Z-RLRGG-aminoluciferin luminescence, 60 min;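 active means mean inhibition across replicates above about 50%, limit read from the data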
SENP6 conf: human SENP6 inhibition, confirmed; shares compounds with SENP7 block; recombinant SENP6, Z-RLRGG-aminoluciferin luminescence; inhibition, % at 12.5 µM; 6,200 tested, 58% active
SENP7 confirm: human SENP7 inhibition, confirmed | 6,200 tested, 69% active | shares compounds with SENP7 block | inhibition, % at 12.5 µM | recombinant SENP7, Z-RLRGG-aminoluciferin luminescence, 40 min
Casp3 select: caspase-3 inhibition (SENP selectivity assay). shares compounds with SENP7 block. purified caspase-3, Z-DEVD-aminoluciferin luminescence, 60 min. inhibition, % at 12.5 µM. 6,200 tested, 60% active. AID 488918;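 active means mean inhibition above about 50%, limit read from the data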;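 further: plate controls were enzyme with DMSO for no effect and wells without caspase-3 for full effect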
SENP luc ctr: luminescence interference (SENP counter-screen). shares compounds with SENP7 block. Pre-incubated SENP8/Z-RLRGG-aminoluciferin, luciferase luminescence interference. 6,200 tested, 39% active. inhibition, % at 12.5 µM;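 active means mean inhibition above about 50% when retested at one dose, limit read from the data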;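 further: plate controls were DMSO wells with completed reaction for no effect and substrate without enzyme for full effect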
* marks the source's active call; other numbers are inactive results; i = inactive; x = no result shown. In the library only some 5% were active in any assay of this set; here they are far more common.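 How the source made its calls, unless noted: active means mean inhibition above about 50% in the one-dose retest (limit read from the data); inactive means the rest.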

SMILES | SENP7 block | AHR activator | SENP8 block-1 | SENP6 inh | EBI2 block | SENP8 block-2 | SENP8 confirm | SENP6 conf | SENP7 confirm | Casp3 select | SENP luc ctr
COc1cccc(C(=O)/C=C2\Sc3ccccc3N2C)c1 | 49.9 | 57.7* | -400.6 | 10.0 | -1.7 | 59.8* | -6.5 | 73.3* | 92.6* | 73.3* | 19.3
Cc1ccnc(NC(=O)COc2ccc3c(c2)CCC3)c1 | 94.4* | 1.4 | 6.9 | 81.8* | -2.9 | 94.3* | 86.9* | 86.1* | 97.9* | 90.9* | 83.8*
O=C(Nc1cnn(Cc2ccc(F)cc2)c1)c1noc2c1CCCC2 | 1.9 | 34.5 | 8.6 | -2.5 | 1.5 | -2.6 | x | x | x | x | x
O=c1oc2c(O)cccc2cc1-c1nc2ccccc2[nH]1 | 96.0* | x | -286.6 | 92.9* | 7.8 | 0.7 | 31.2 | 85.2* | 36.2 | 38.7 | 14.4
Cc1ccnc(NC(=O)c2ccc(OCC3CCCO3)cc2)c1 (configuration not stated) | 83.4* | -5.8 | 5.4 | 83.8* | 3.9 | 74.5* | 82.1* | 82.4* | 97.4* | 94.5* | 60.9*
CC(C)C1C(=O)N(Cc2cn(CCC3OCCO3)nn2)CCS(=O)(=O)N1Cc1ccc(-c2ccc(F)cc2)cc1 (configuration not stated) | x | x | 7.9 | x | 9.1 | x | x | x | x | x | x
N#C/C(=N\Nc1cccc([N+](=O)[O-])c1)C(=O)c1ccc(Br)cc1 | 0.4 | 21.4 | 6.6 | 71.5* | 3.2 | 60.3* | -0.1 | 65.6* | 44.8 | 3.7 | 59.1*
Cc1cnc(NC(=O)c2cc3c(s2)CCCC3)s1 | 84.6* | 12.9 | -85.8 | 88.4* | 5.7 | 80.8* | 88.5* | 88.0* | 97.3* | 78.9* | 55.7*
CCOC(=O)c1csc(NC(=O)CC2CCCC2)n1 | 1.3 | 0.1 | 2.6 | -1.5 | -9.9 | -10.3 | x | x | x | x | x
CCOc1ccc(N/C=C/C(=O)c2ccccc2)c([N+](=O)[O-])c1 | 100.9* | -10.9 | 34.5 | 97.5* | 7.9 | 96.9* | 93.6* | 95.3* | 79.6* | 96.9* | 13.2
C/C(=N\Nc1nc2c(s1)CCCC2)c1ccccc1 | -3.4 | 21.3 | 6.5 | -49.6 | 2.0 | 4.9 | x | x | x | x | x
Clc1ccc(-c2nnc(NC3=NCCCCC3)o2)cc1 | 88.0* | -3.9 | 29.0 | 72.9* | 0.2 | 79.6* | -24.0 | 10.9 | 57.3* | 47.3 | 12.5
Cc1noc(C)c1CSCC(=O)N(CC(C)C)c1c(N)n(Cc2ccccc2)c(=O)[nH]c1=O | 3.2 | -1.5 | -1.8 | 9.1 | -10.1 | 5.9 | x | x | x | x | x
CC(=O)NC(=S)Nc1ccc(-c2nc3ccc(C)cc3s2)cc1 | 11.8 | -0.5 | -289.7 | 3.4 | 7.0 | -10.4 | x | x | x | x | x
O=C(Nc1ccccc1)O[C@@H]1C[C@H]2CCCC(=O)N3CC[C@@H](C1)[C@@H]23 | x | x | 25.0 | x | -4.2 | x | x | x | x | x | x
CC1Sc2ccc(C(=O)Nc3ccc(S(=O)(=O)N(C)C)cc3)cc2NC1=O (configuration not stated) | 1.4 | 2.5 | -12.6 | -11.6 | 6.1 | 0.4 | x | x | x | x | x
CC(C)S(=O)(=O)c1csc(C(=O)Nc2ccc(F)cc2)c1N | 98.0* | -2.1 | -120.8 | 98.4* | -2.4 | 91.7* | 96.5* | 97.3* | 102.1* | 97.2* | 87.3*
Cc1[nH]n(C(N)=S)c(=O)c1N=Nc1cccc([N+](=O)[O-])c1C | 71.4* | 19.4 | 38.6 | 95.6* | 6.7 | 87.7* | 95.9* | 95.3* | 101.8* | 92.2* | 88.0*
FC(F)(F)c1cc(Cc2nc3ccccc3n2C(CCc2ccccc2)c2nc3ccccc3[nH]2)cc(C(F)(F)F)c1 (configuration not stated) | x | x | 6.7 | x | -2.1 | x | x | x | x | x | x
O=C(O/N=C1\CCCc2ccccc21)c1cccs1 | 91.3* | 3.6 | 4.9 | 88.2* | -1.3 | 85.8* | -23.8 | 94.2* | 101.3* | 90.1* | 32.6
Cc1cc(CNC(=O)COc2ccc(F)cc2Cl)cc(C)c1O | 6.9 | -1.3 | 9.6 | -6.0 | 3.7 | 2.4 | x | x | x | x | x
CCOc1cc(/C=C2\SC(=Nc3ccccc3)N(c3ccccc3)C2=O)ccc1OCC(=O)O | 5.4 | 1.2 | 8.0 | 4.6 | 0.5 | -3.1 | x | x | x | x | x
O=C(CN1CCCc2ccccc21)N1CCc2ccccc21 | 2.2 | 6.7 | -8.9 | -17.0 | 11.2 | -3.5 | x | x | x | x | x
O=C(Nc1sc(-c2ccccc2)cc1C(=O)O)c1ccccc1 | 27.6 | 33.2 | -320.7 | 83.8* | -3.4 | 65.7* | -10.8 | 74.3* | 74.3* | 26.7 | 59.5*
Cc1noc(C)c1C(=O)N1CCC1(C)C(=O)NS(=O)(=O)c1ccccc1C(F)(F)F (configuration not stated) | x | x | 18.8 | x | -0.2 | x | x | x | x | x | x
SMILES | SENP7 block | AHR activator | SENP8 block-1 | SENP6 inh | EBI2 block | SENP8 block-2 | SENP8 confirm | SENP6 conf | SENP7 confirm | Casp3 select | SENP luc ctr
Cc1ccc(/C(N)=N/OC(=O)c2cccs2)cc1 | 67.3* | -6.0 | 8.8 | 73.0* | 5.2 | 68.3* | 58.4* | 64.9* | 91.2* | 73.0* | 60.1*
O=C(c1cc(-c2ccc(Cl)cc2Cl)on1)N1CCCC1 | 75.3* | -12.8 | 9.6 | 87.3* | -7.9 | 78.4* | -7.6 | 44.6 | 50.6* | 30.5 | 48.4
Cc1c(C(=O)O)[nH]c2c1C(=O)CC(c1ccc(Cl)cc1)C2 (configuration not stated) | 90.4* | -0.4 | 8.0 | -6.7 | 2.0 | 4.7 | 6.9 | 5.1 | -1.5 | -2.1 | -5.0
Cc1ccc(S(=O)(=O)N(C)C[C@@H]2OCc3cn(nn3)CCCC(=O)N([C@@H](C)CO)C[C@H]2C)cc1 | x | x | 7.3 | x | -6.3 | x | x | x | x | x | x
CCC1(O)CCCC2C3CCC4CC(=O)CCC4(C)C3C(=O)CC21C (configuration not stated) | x | x | 1.3 | x | -2.4 | x | x | x | x | x | x
CC1C(=O)Nc2ccccc2N1C(=O)C1CC1 (configuration not stated) | 4.1 | -1.2 | 37.5 | 6.8 | 16.7 | 4.8 | x | x | x | x | x
Cc1cc(Cl)cc(C)c1OCCCCn1ccnc1 | 5.0 | 18.1 | 26.6 | 4.1 | 3.0 | -5.2 | x | x | x | x | x
O=C(Nc1ccccc1)c1ccc(CN2CCc3ccccc3C2)cc1 | 2.3 | 2.4 | 7.9 | -4.8 | 25.6 | 2.2 | x | x | x | x | x
Cc1ccc2oc(-c3cccc(NC(=S)NC(=O)/C=C/c4ccco4)c3)nc2c1 | 18.2 | 67.4* | -16.8 | 56.7* | 18.6 | 56.3* | -24.1 | -7.6 | 4.2 | 16.0 | 10.6
O=C(/C=C/Nc1ccc(F)c(F)c1)c1cccs1 | 82.9* | 40.8 | -212.4 | 90.0* | 5.4 | 85.5* | 67.7* | 88.8* | 98.6* | 83.1* | 38.3
CC1(C(=O)Nc2cccc(Oc3ccccc3)c2)CCN1Cc1cc2ccccc2o1 (configuration not stated) | x | x | 6.0 | x | 22.0 | x | x | x | x | x | x
